High-throughput results from PubChem BioAssay.
The list is not random: actives were taken first. Their share in the collection is about 19%.
DT40 TDP1 no CPT: qHTS for Inhibitors of human tyrosyl-DNA phosphodiesterase 1 (TDP1): qHTS in cells in absence of CPT. DT40 Tdp1-/- hTDP1 cells, no CPT, ATP luminescence, 48 h. Potency, µM (series often up to 46.2 µM), without a hit: top-dose activity change, negative = growth inhibition, hits mostly inhibitors. hit rate 15% among 420,000. AID 686978, 2013; further: potency means the concentration at half of the fitted maximal effect; nearly all actives have a fitted effect of over 55% in size
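Chicken DT40 Tdp1-/- cells stably complemented with human TDP1 were seeded at 400 cells/well with DMSO in place of 20 nM camptothecin. After compound pinning, cells grew at least 48 hr at 37 °C; viability read by CellTiter-Glo luminescence.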
ELG1 repair inh: qHTS screen for small molecules that inhibit ELG1-dependent DNA repair in human embryonic kidney (HEK293T) cells expressing luciferase-tagged ELG1; HEK293T ELG1-luciferase reporter, luminescence, 16 h; DNA damage induced by 5-fluorouridine; Potency, µM (titrated, usually from 46.1 µM), for inactives: at the highest dose activity change, negative = inhibition, most hits filed as inhibitors; hit rate 2.3% among 330,000; AID 504467, 2011; further: potency means the concentration at half of the fitted maximal effect; nearly all actives have a fitted effect of over 55% in size
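Cells (2,000 per well) received 5-fluorouridine plus test compound or DMSO and were incubated 16 hr at 37 °C, 5% CO2. Luciferase activity was read by luminescence 30 min after ONE-Glo addition; signal suppression marked inhibition of damage-induced ELG1 function.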
HT1080NT lethal: qHTS for induction of synthetic lethality in tumor cells producing 2HG: qHTS for the HT-1080-NT fibrosarcoma cell line; HT-1080-NT fibrosarcoma viability, CellTiter-Glo ATP luminescence, 48 h; Potency, µM (titrated, usually from 46.1 µM), inactives show at the top dose activity, negative = less viability, usual class: cytotoxic; hit rate 1.6% among 360,000;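 further: NT is the 2HG producing partner of a matched IDH1 knockdown line; potency means the concentration at half of the fitted maximal effect; 0% = DMSO-treated cells and -100% = media-only wells without cells; nearly all actives have a fitted effect of over 55% in size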
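HT-1080-NT; 750 cells/well; 5% FBS RPMI; 48 h compound, 37 degrees C; CellTiter-Glo luminescence; curve fitting and curve-class assignment.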
IL1B secr inh: qHTS for Inhibitors of Inflammasome Signaling: IL-1-beta AlphaLISA Primary Screen; activity change, % at 57.5 µM; hit rate 4.7% among 360,000; THP-1 LPS/ATP IL-1B secretion, AlphaLISA, 16 h; hits give low values; in the data active means activity change below about -50%; inconclusive means mostly about -30% to -49%
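Secreted IL-1B measured by AlphaLISA bead assay after 16 h compound exposure of THP-1 cells; compounds (final up to 57.5 uM) added 1 h before LPS (250 ng/mL) and ATP (1.25 mM) stimulation; lower signal means less secretion.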
HT1080 IDH1KD tx: qHTS for induction of synthetic lethality in tumor cells producing 2HG: qHTS for the HT-1080-IDH1KD cell line | HT-1080 IDH1 knockdown viability, ATP luminescence, 48 h | Potency, µM (highest dose often 46.1 µM), for inactives: at the highest dose activity, negative = toxicity, actives largely listed as cytotoxic | hit rate 2% among 360,000 | AID 686971, 2013;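 further: potency means the concentration at half of the fitted maximal effect; 0% = DMSO wells and -100% = cell-free medium wells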
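Assay cells: HT-1080 with IDH1 knockdown, 750 per well, RPMI/5% FBS. Exposure: 48 h at 37 °C following 2 h pre-incubation. Read: CellTiter-Glo luminescence; fitted concentration-response, curve class assigned.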
TDP1 cell CPT: qHTS for Inhibitors of human tyrosyl-DNA phosphodiesterase 1 (TDP1): qHTS in cells in presence of CPT; chicken DT40 Tdp1-/-;hTDP1 cells + 20 nM CPT, ATP luminescence, 48 h; AID 686979, 2013; hit rate 12% among 420,000; Potency, µM (titrated, usually from 46.2 µM), inactives show at the top dose activity change, negative = growth inhibition, usual class: inhibitors; further: potency means the concentration at half of the fitted maximal effect; nearly all actives have a fitted effect of over 55% in size
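Chicken DT40 Tdp1-/- cells stably complemented with human TDP1 were seeded at 400 cells/well in medium containing 20 nM camptothecin, exposed to pin-transferred compounds, and grown at 37 °C for at least 48 hr. Viability was read as ATP luminescence.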
Numbers without * were called inactive; i = inactive; ? = inconclusive; nt = no result given. Unless noted, the call rests on the fitted dose curve; in most records, active means well fitted curve in the direction sought with a large enough effect; inconclusive means small, poorly fitted or top-dose-only effect, or another doubt; inactive means no such curve, though single readings can be large; an effect the other way counts as inactive or inconclusive. Unless noted, on the % scale 0 is the no-effect control and ±100 the full control effect.

SMILES | DT40 TDP1 no CPT | ELG1 repair inh | HT1080NT lethal | IL1B secr inh | HT1080 IDH1KD tx | TDP1 cell CPT
O=C(O)CC/C=C\CC[C@H]1[C@@H](N2CCCCC2)[C@@H](O)C[C@@H]1OCc1ccc(-c2ccccc2)cc1 | -2% | nt | nt | nt | nt | -1%
CCOc1ccccc1NC(=O)c1cc(S(=O)(=O)N2CCOCC2)ccc1C | -16% | -7% | -7% | i | -2% | -25%
Cc1ccc(CNc2nc3ccccc3c3nc(-c4cccc(C)c4)nn23)cc1 | -24% | nt | nt | nt | nt | 2%
CC(C)C1C(=O)N(Cc2cn(CCC3OCCO3)nn2)CCS(=O)(=O)N1Cc1ccc(-c2ccccc2)cc1 (stereo not given) | ? | nt | -7% | -18 | -22% | ?
CCCCN1C(=O)C(C(=O)OCC)CC2=C1CCCC2=O (stereo not given) | -7% | nt | 15% | 18 | 6% | -2%
CCOc1cc(N2CCOCC2)c(OCC)cc1NC(=O)c1cc(S(=O)(=O)N2CCOCC2)ccc1Cl | -103% | ? | 3% | 3 | -3% | -110%
Cc1ccc(C(=O)N2[C@@H]3CN(C)C(=O)[C@@]2(Cc2ccccc2)[C@H]2C(=O)N(Cc4ccccc4)C(=O)[C@@H]32)cc1 | ? | nt | 13% | -9 | 0% | 0.0052µM*
C[C@@H]1CCCCO[C@@H](CN(C)Cc2ccc(C(F)(F)F)cc2)[C@@H](C)CN([C@H](C)CO)C(=O)c2cc(N(C)C)ccc2O1 | 23µM* | nt | -28% | -53* | -29% | 23µM*
COC(=O)c1cc(C(=O)N2CCN(c3cccc(Cl)c3)CC2)cc([N+](=O)[O-])c1 | 0.92µM* | ? | 0.52µM* | 61 | 0.46µM* | 0.65µM*
CSc1ccccc1NC(=O)CN1CCN(c2ccccn2)CC1 | ? | -25% | 0% | 23 | -11% | 23µM*
O=C(NCc1ccccc1CN1CCCC1)C1CCN(C(=O)c2ccc(Cl)cc2)CC1 | -23% | nt | -2% | -13 | 2% | -18%
CCC(C)(C)n1nnnc1C(c1ccc(C)cc1)N1CCCC1 (stereo not given) | -26% | 5% | 6% | -4 | 0% | -6%
CCOc1ccc2nc(SC3CC(=O)N(c4cccc(OC)c4)C3=O)sc2c1 (stereo not given) | 3.7µM* | ? | 12% | -3 | 10% | 3.3µM*
CN1C(C(=O)c2ccccc2)=C(NC(=O)c2ccccc2Br)c2ccccc2S1(=O)=O | 6.5µM* | nt | nt | nt | nt | 12µM*
CC1CCN(C(=O)C2CCN(C(=O)c3cc4sccc4n3Cc3ccc(F)cc3)CC2)CC1 | 18µM* | 16µM* | ? | -16 | ? | 21µM*
O=[N+]([O-])c1c(NCc2ccco2)ccc2nonc12 | -20% | -4% | 7% | nt | 4% | 12%
COc1cc(-c2cc(OC)c3c(C)oc(C)c3c(=O)c2)ccc1OC(=O)c1ccccc1Cl | 4.6µM* | nt | nt | nt | nt | 5.8µM*
NC(=O)CSc1nnc(-c2ccccn2)n1Cc1ccco1 | 0% | 2% | 10% | -1 | -1% | 7%
Cc1ccc(S(=O)(=O)Nc2ccccc2C(=O)N2CCCCC2)cc1 | 2% | -1% | 0% | 14 | -6% | -18%
COc1ccc(-n2c(CNc3ccc(C)cc3)nnc2SCC(=O)Nc2nc(-c3ccccc3)cs2)cc1 | 10µM* | ? | -2% | 40 | -1% | 5.6µM*
O=C(NCc1nnc(SCC(=O)N2CCCC2)o1)c1c(F)cccc1F | 10% | -1% | 3% | 12 | 5% | 10%
COC(=O)Cc1ccc(OC2(C)CCN(Cc3ccccc3OC(F)F)C2)cc1 (stereo not given) | ? | nt | 0% | -54* | 0% | -13%
COc1ccc(-n2nc(C(=O)NCCc3ccc(OC)c(OC)c3)c3c4ccccc4n(C)c3c2=O)cc1 | 15µM* | nt | nt | nt | nt | 16µM*
COc1ccc(-c2ccc(/C=C3\C(=O)N(c4ccccc4)N=C3c3ccccc3)o2)c([N+](=O)[O-])c1 | 21µM* | 17% | 0% | 5 | 1% | ?
NC(=O)C1CCN(C(=O)c2ccccc2SCC(=O)NCC2CCCCC2)CC1 | -7% | 3% | -2% | 6 | 4% | 0%
SMILES | DT40 TDP1 no CPT | ELG1 repair inh | HT1080NT lethal | IL1B secr inh | HT1080 IDH1KD tx | TDP1 cell CPT
Cc1csc2nc(-c3ccc(NS(=O)(=O)c4cc(F)ccc4F)cc3)cn12 | -22% | nt | nt | nt | nt | -10%
C#CCOCCOCCOCCNc1nc(N2CCN(C(=O)CCCCCCCCCCNC(=O)Cn3cc(C[C@@H](C)O)nn3)CC2)nc(N2CCN(C(=O)CCCCCCCCCCNC(=O)Cn3cc(C[C@@H](C)O)nn3)CC2)n1 | 9.2µM* | ? | ? | 10 | ? | 6.5µM*
COc1ccc(C2CCc3cc4c(cc3C2=NOC(C)=O)OCO4)cc1OC (stereo not given) | 15µM* | nt | 0% | 0 | ? | 21µM*
COc1ccc(-c2cc3nc(C)c(CCC(=O)N4CCN(c5ccccc5)CC4)c(C)n3n2)c(OC)c1 | -4% | nt | nt | nt | nt | 19%
O=C(NNC(=S)NC(=O)c1cccs1)c1ccc(O)cc1 | ? | -1% | ? | -1 | -23% | 23µM*
C[C@@H]1CCCCO[C@H](CN(C)Cc2ccc(C(=O)O)cc2)[C@@H](C)CN([C@H](C)CO)C(=O)c2cc(N(C)C)ccc2O1 | -8% | nt | 1% | -6 | 0% | -17%
O=C(CNc1ccc(Cl)cc1)c1ccc(Br)cc1 | -7% | 25% | -19% | -11 | -17% | 2%
CCN(CC)S(=O)(=O)c1ccc2c(c1)c(=O)c(C(=O)NCc1ccc(Cl)cc1)cn2C | 9.2µM* | nt | nt | nt | nt | 10µM*
CC1C/C(=N/NC(=O)c2ccc(CSc3nc4ccccc4[nH]3)cc2)CC(C)(C)C1 (stereo not given) | -27% | 18% | -5% | -4 | -10% | -26%
COc1ccc(-c2cc(C(=O)Nc3cc(S(=O)(=O)N4CCOCC4)ccc3N3CCOCC3)c3ccccc3n2)cc1 | -26% | 4.1µM* | -19% | -17 | -23% | ?
COc1ccc(-n2cnc3ccccc3c2=O)c([N+](=O)[O-])c1 | 15% | -12% | 3% | 3 | 5% | -4%
NC(=O)C1CCCNC1 (stereo not given) | -8% | 14% | ? | -57* | 16% | 9%
CCn1nc(C)c(Br)c1Nc1ccc(Br)cc1 | -14% | -10% | -5% | 26 | -4% | 0%
Cc1ccc(C(=O)OCCc2sc[n+](Cc3ccccc3)c2C)cc1 | -3% | -1% | 13% | 17 | 16% | -3%
Cc1ccc(C(=O)N/N=C(\CC(C)C)c2ccccc2)cc1 | 21µM* | 25% | -7% | -4 | -1% | ?
